Consider 46 compounds from PubChem BioAssay AID2685 (National Center for Advancing Translational Sciences (NCATS), 2010).

Among all 320,000 compounds or so, about 2,100 (0.66%) were called active. Inconclusive results (about 53%) are left out. The call rests on the fitted dose curve; in most records, active means well fitted inhibition curve with a large enough effect in the signal ratio, with a control signal flat (not every such curve was filed as active); inconclusive means small, poorly fitted or top-dose-only effect, or effect the other way, or a change in a side signal; inactive means flat fitted curve, though single readings scatter; the % refers to the signal ratio. The entries come from a sample that favours actives as a whole.
Potency means the concentration at half of the fitted maximal effect.

This assay is described as follows: qHTS Assay for Lipid Storage Modulators in Drosophila S3 Cells.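 On cell number change: cells counted by Cell Tracker Red CMTPX staining in the red channel.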 On lipid storage change, negative = inhibition: on the % scale 0 is the no-effect control and ±100 the full control effect. Conditions: BODIPY lipid droplet fluorescence, 18-24 h, cells fed with added oleic acid; cell number change: measured here: cell count max response; series mostly up to 46.1 µM; lipid storage change, negative = inhibition: at the top concentration. In a few lines: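 Drosophila S3 cells loaded with oleic acid (400 uM, as added) and compounds at several concentrations; lipid droplets imaged by 488-nm laser-scanning cytometry, 500–530 nm intensity and object ratio to cell channel. Percent activity normalized to 20 uM Triacsin C.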
Regarding `CCCOc1ccc(/C=C/c2[nH]c(=O)[nH]c(=O)c2[N+](=O)[O-])cc1OCC`, the “lipid storage change, negative = inhibition” value is -8.91% (inactive) and the cell number change is -5.22%.

As to `Cc1nc([N+](=O)[O-])c(C(=O)OCc2cccc(Br)c2)n1C`, the “lipid storage change, negative = inhibition” value was 7.28% (inactive) and the cell number change was -13.6%.

Turning to `Cc1cc(NS(=O)(=O)c2ccc(NC(=O)CSc3nc4ncccc4[nH]3)cc2)nc(C)n1`, the “lipid storage change, negative = inhibition” value was -7.33% (inactive) and the cell number change worked out at -9.17%.

On to `CCCCn1c(CN2CCN(c3ccc(F)cc3)CC2)nc2c1c(=O)n(C)c(=O)n2C`, for which the compound was classed as inactive and the cell number change was 2.55%.

For the compound `COC(=O)[C@@]12CCCCN1[C@H](c1ccc(-c3ccc(OC)cc3)cc1)[C@@H]1C(=O)N(C)C(=O)[C@@H]12`, the call was inactive.

As to `COc1ccc(C(=O)N/N=C(\C)CC(=O)Nc2cccc(C(F)(F)F)c2)cc1`, the “lipid storage change, negative = inhibition” value was -0.39% (inactive) and the cell number change was determined as -2.05%.

Turning to `Cn1c(=O)c2c(nc(NCCCO)n2C/C=C/c2ccccc2)n(C)c1=O`, the Potency was 9.2 µM (active) and the cell number change is -27.3%.

Consider `Cc1nnc(SCc2ccon2)n1-c1ccccc1`, for which the “lipid storage change, negative = inhibition” value is -0.985% (inactive) and the cell number change turned out to be -2.33%.

Consider `O=C(/C=C/c1cccc([N+](=O)[O-])c1)c1cccs1`, for which the Potency is 23.1 µM (active) and the cell number change was -11.1%.

As to `COc1ccc(/C=C/C(=O)c2ccc([N+](=O)[O-])o2)cc1`, the “lipid storage change, negative = inhibition” value is -7.12% (inactive) and the cell number change is 5.86%.

As to `C/C(=N\O)c1c(O)cc(-c2ccccc2)n(-c2ccccc2)c1=O`, the “lipid storage change, negative = inhibition” value was 4.63% (inactive) and the cell number change came to 13.2%.

Take `O=[N+]([O-])c1cc(C(F)(F)F)ccc1N1CCC(O)CC1`: the “lipid storage change, negative = inhibition” value is 3.91% (inactive) and the cell number change came to 9.29%.

As for `CC(=O)Nc1ccc(C(=O)NC(CC(=O)O)c2ccc(Cl)cc2)cc1` (stereo not drawn), the Potency is 20.6 µM (active) and the cell number change is -19.4%.

For the compound `Cc1ccc(C(c2sc3ncnn3c2O)N2CC(C)CC(C)C2)cc1` (stereo not drawn), the “lipid storage change, negative = inhibition” value was -14% (inactive) and the cell number change was -0.62%.

In the case of `Cc1c(N)cccc1N`, the “lipid storage change, negative = inhibition” value was 6.46% (inactive) and the cell number change is 16.6%.

Turning to `Nn1cc(-c2ccccc2)nc1SCC(=O)NCCN1C(=O)CSC1=O`, the compound was classed as inactive and the cell number change was -20.3%.

Take `CCOC(=O)c1sc2nc3n(c(=O)c2c1C)CCC3`: the “lipid storage change, negative = inhibition” value was 18.2% (inactive) and the cell number change worked out at 7.44%.

Consider `Cc1ccc(OCc2cc(C(=O)N(C)Cc3cnn(-c4ccccc4C)c3)no2)cn1`, for which the Potency is 23.1 µM (active) and the cell number change is -11.8%.

As for `O=C1[C@@H]2Cc3c([nH]c4ccccc34)C(c3ccc([N+](=O)[O-])cc3)N2C(=O)CN1C1CC1` (stereo partly drawn), the “lipid storage change, negative = inhibition” value is 12.4% (inactive) and the cell number change was 5.54%.

Consider `C=CCN1C(=O)C2(OCCCO2)c2ccccc21`, for which the “lipid storage change, negative = inhibition” value is -18.8% (inactive) and the cell number change is 7.72%.

For the compound `Cc1ccc(CS(=O)(=O)CCC(=O)NCc2ccc(F)cc2)cc1`, the “lipid storage change, negative = inhibition” value is 0.549% (inactive) and the cell number change is 22.6%.

For the compound `CCOc1ccc(CCNC(=O)CCn2cccc2)cc1OCC`, the “lipid storage change, negative = inhibition” value is 11.2% (inactive) and the cell number change amounted to 0.009%.

`N#Cc1ccc(/C=N/NC(=O)c2cc(-c3cccs3)nc3ccccc23)cc1`: the “lipid storage change, negative = inhibition” value is 21.4% (inactive) and the cell number change was 12.5%.

Consider `S=C1NC2=C(CCCC2)C2(CCCCC2)N1`, for which the “lipid storage change, negative = inhibition” value is 3.68% (inactive) and the cell number change was determined as 0.876%.

With `COc1ccccc1NC(=O)COC(=O)CCn1c(C)csc1=O`, the cell number change turned out to be -23.2% and the lipid storage change, negative = inhibition was 22.3% [at 0.0737 µM] (inactive).

Regarding `Cc1[nH]nc(SCC(=O)N2CCCC2)c1[N+](=O)[O-]`, the “lipid storage change, negative = inhibition” value is -2.11% (inactive) and the cell number change amounted to -4.82%.

Turning to `Cc1nc(-c2ccc(S(=O)(=O)Nc3cc(S(=O)(=O)N(C)C)ccc3C)s2)cs1`, the compound was called inactive and the cell number change turned out to be 1.19%.

As for `CCc1ccc(NC(=O)C2CCN(S(=O)(=O)c3c(C)noc3C)CC2)cc1`, the outcome was inactive.

As to `COC(=O)c1sc2ncccc2c1OCc1ccccc1Cl`, the “lipid storage change, negative = inhibition” value was -7.27% (inactive) and the cell number change was -10.8%.

For the compound `CCCCNC(=O)COc1ccccc1C(=O)c1cc(C#N)c(=O)n(CCOC)c1`, the “lipid storage change, negative = inhibition” value was 8.97% (inactive) and the cell number change was 1.51%.

As to `CC1(C)Cc2c(c(=S)nc(-c3ccccc3)n2CCO)CO1`, the Potency is 0.259 µM (active) and the cell number change was -12.1%.

Turning to `O=C(NC1CC1)c1ccc(S(=O)(=O)NCC2CCCCC2)cc1`, the “lipid storage change, negative = inhibition” value is 1.43% (inactive) and the cell number change is 6.17%.

Consider `O=C(CN1C(=O)NC2(CCc3ccccc32)C1=O)c1ccc(Br)cc1` (stereo not drawn), for which the “lipid storage change, negative = inhibition” value is -18.9% (inactive) and the cell number change stood at -20.3%.

On to `COc1ccc(N2C(=O)CN(Cc3ccc(OC)c(OC)c3)C2=S)cc1`, for which the “lipid storage change, negative = inhibition” value is -2.11% (inactive) and the cell number change turned out to be 10.4%.

For the compound `CCS(=O)(=O)c1ncc(Cl)c(C(=O)Nc2ccc(S(=O)(=O)N3CCCC(C)C3)cc2)n1` (stereo not drawn), the Potency is 0.146 µM (active) and the cell number change was -27.2%.

On to `COc1ccc(CNC(=O)C2=CC(c3ccc(OC)cc3)=NS(=O)(=O)N2C)cc1`, for which the “lipid storage change, negative = inhibition” value was -22.8% (inactive) and the cell number change was -7.78%.

For `CN(C)C(CNC(=S)Nc1cccc(Cl)c1)c1cccnc1` (stereo not drawn), the “lipid storage change, negative = inhibition” value was -1.12% (inactive) and the cell number change was -7.59%.

Regarding `CN(CCc1ccccn1)Cc1ccc(Cl)cc1`, the “lipid storage change, negative = inhibition” value was -4.59% (inactive) and the cell number change is 7.49%.

As for `CCO[C@H]1OC(C(=O)NCc2nc3ccccc3[nH]2)=C[C@@H](C2CCCCC2)[C@@H]1CCCO`, the “lipid storage change, negative = inhibition” value is -4.55% (inactive) and the cell number change turned out to be -1.73%.

As to `C/C(=C\c1ccco1)C1Nc2cccc3cccc(c23)N1`, the Potency is 18.4 µM (active) and the cell number change was -14.8%.

In the case of `Cc1ccc(S(=O)(=O)Nc2ccc3nc(C)sc3c2)cc1`, the “lipid storage change, negative = inhibition” value was -16% (inactive) and the cell number change amounted to -22.9%.

Turning to `CC1Cc2ccccc2N1C(=O)CNc1ccccc1N1CCCCC1` (stereo not drawn), the “lipid storage change, negative = inhibition” value is -0.0673% (inactive) and the cell number change is 1.48%.

Turning to `COc1ccc(N(C(=O)c2snc(C(N)=O)c2N)C(C(=O)NC2CCCCC2)c2ccc(F)cc2)c(OC)c1` (stereo not drawn), the Potency is 13 µM (active).

In the case of `CC(C)(C)NC(=O)COC(=O)c1cc(S(=O)(=O)N2CCCCC2)ccc1N1CCOCC1`, the compound was called inactive.

Regarding `C[C@H](NC(N)=O)C(=O)Nc1ccc2c(c1)OCO2`, the “lipid storage change, negative = inhibition” value was -4.55% (inactive) and the cell number change is -6.18%.

Turning to `CCc1cccc(CC)c1-n1c(SCC(=O)N2CCc3ccccc3C2)nnc1-c1cccnc1`, the Potency is 16.4 µM (active) and the cell number change was found to be 1.33%.
